Measurements as given in PubChem BioAssay AID1159580 (chemical genetic matrix, 2015).
Out of some 5,500 compounds screened, about 2,000 (36%) were called active. About 18% were inconclusive and are not listed. Some of the results follow. A number with no mark means an inactive call. Rule as the data show it: active = normalized growth mostly below about 0.91 (no sharp cut-off); inconclusive = no clear call, values can overlap the other calls; inactive = mostly above about 0.92.

Assay: chemical genetic growth profiling, strain panel (AID 1159580);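 also: tested at 20 µM; growth read once vehicle control cultures reached saturation at 30 °C; 1 = growth at the plate median or of vehicle wells; lower values mean less growth of the strain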
Details: S. cerevisiae deletion strains, growth OD

In the case of `CC(C(=O)O)[C@H]1CCC2C3CC=C4C[C@@H](O)CC[C@]4(C)C3CC[C@@]21C` (stereo not given in full), the normalized growth (locus YAL021C, strain ccr4, active compounds read low) is reported as 0.939, the normalized growth (locus YAL026C, strain drs2, active compounds read low) is reported as 0.627 (active) and the normalized growth (locus YAL030W, strain snc1, active compounds read low) is reported as 1.03. For the same compound, the normalized growth (locus YBL061C, strain skt5, active compounds read low) was 1.03, the normalized growth (locus YBR009C, strain hhf1, active compounds read low) was 0.979 and the normalized growth (locus YBR023C, strain chs3, active compounds read low) was 1. It also gave a normalized growth (locus YBR171W, strain sec66, active compounds read low) of 1.02, a normalized growth (locus YBR231C, strain swc5, active compounds read low) of 1.04 and a normalized growth (locus YBR279W, strain paf1, active compounds read low) of 1.02. The normalized growth (locus YCL011C, strain gbp2, active compounds read low) was 1.03, the normalized growth (locus YCL016C, strain dcc1, active compounds read low) was 0.977 and the normalized growth (locus YCL061C, strain MRC1, active compounds read low) was 1. For the same compound, the normalized growth (locus YCL069W, strain vba3, active compounds read low) was 1.03, the normalized growth (locus YCR088W, strain abp1, active compounds read low) was 1.04 and the normalized growth (locus YDL005C, strain med2, active compounds read low) was 1.05. The normalized growth (locus YDL040C, strain nat1, active compounds read low) was 1.04, the normalized growth (locus YDR001C, strain nth1, active compounds read low) was 1.04 and the normalized growth (locus YDR069C, strain doa4, active compounds read low) was 0.988. The normalized growth (locus YDR137W, strain rgp1, active compounds read low) was 0.562 (active), the normalized growth (locus YDR159W, strain sac3, active compounds read low) was 1.04 and the normalized growth (locus YDR195W, strain ref2) was 1.35 [resistant] (active). The normalized growth (locus YDR297W, strain sur2, active compounds read low) was 1.02, the normalized growth (locus YDR334W, strain swr1, active compounds read low) was 1.05 and the normalized growth (locus YDR335W, strain msn5, active compounds read low) was 1.02. The normalized growth (locus YDR392W, strain spt3, active compounds read low) was 0.733 (active), the normalized growth (locus YEL003W, strain gim4, active compounds read low) was 1.02 and the normalized growth (locus YEL037C, strain rad23, active compounds read low) was 1.03. For the same compound, the normalized growth (locus YEL061C, strain CIN8 (second series), active compounds read low) was 1.05, the normalized growth (locus YER015W, strain faa2, active compounds read low) was 1.01 and the normalized growth (locus YER016W, strain bim1, active compounds read low) was 1.04. It also gave a normalized growth (locus YER111C, strain swi4, active compounds read low) of 1.02, a normalized growth (locus YER155C, strain BEM2 (second series), active compounds read low) of 1.08 and a normalized growth (locus YFR010W, strain ubp6, active compounds read low) of 0.953. For the same compound, the normalized growth (locus YGL167C, strain pmr1, active compounds read low) was 1.03, the normalized growth (locus YGL173C, strain kem1, active compounds read low) was 0.981 and the normalized growth (locus YGL227W, strain vid30, active compounds read low) was 1.04. For the same compound, the normalized growth (locus YGL240W, strain doc1, active compounds read low) was 1.03, the normalized growth (locus YGL253W, strain hxk2, active compounds read low) was 0.989 and the normalized growth (locus YHR013C, strain ard1, active compounds read low) was 1.04. For the same compound, the normalized growth (locus YHR027C, strain rpn1, active compounds read low) was 1.02, the normalized growth (locus YHR030C, strain SLT2, active compounds read low) was 1.04 and the normalized growth (locus YHR079C, strain IRE1, active compounds read low) was 1.03. For the same compound, the normalized growth (locus YHR142W, strain chs7, active compounds read low) was 0.967, the normalized growth (locus YJL092W, strain hpr5, active compounds read low) was 1.02 and the normalized growth (locus YJL095W, strain BCK1 (second series), active compounds read low) was 1.03. It also gave a normalized growth (locus YJL095W, strain BCK1, active compounds read low) of 1.02, a normalized growth (locus YJL115W, strain asf1, active compounds read low) of 1.04 and a normalized growth (locus YJL129C, strain trk1, active compounds read low) of 1.03. For the same compound, the normalized growth (locus YJL154C, strain vps35, active compounds read low) was 1.04, the normalized growth (locus YJL164C, strain tpk1, active compounds read low) was 0.973 and the normalized growth (locus YJL166W, strain qcr8, active compounds read low) was 0.97. For the same compound, the normalized growth (locus YJL187C, strain SWE1, active compounds read low) was 1.01, the normalized growth (locus YJR066W, strain TOR1, active compounds read low) was 0.98 and the normalized growth (locus YKL160W, strain elf1, active compounds read low) was 1. The normalized growth (locus YKR026C, strain gcn3, active compounds read low) was 1.04, the normalized growth (locus YKR091W, strain srl3, active compounds read low) was 1.05 and the normalized growth (locus YLL001W, strain dnm1, active compounds read low) was 1.01. It also gave a normalized growth (locus YLL026W, active compounds read low) of 1.03, a normalized growth (locus YLL041C, strain sdh2, active compounds read low) of 1.03 and a normalized growth (locus YLR027C, strain aat2, active compounds read low) of 1.01. For the same compound, the normalized growth (locus YLR113W, strain HOG1, active compounds read low) was 1.06, the normalized growth (locus YLR221C, strain rsa3, active compounds read low) was 0.996 and the normalized growth (locus YLR258W, strain gsy2, active compounds read low) was 1.02. The normalized growth (locus YLR262C, strain YPT6 (second series), active compounds read low) was 0.485 (active), the normalized growth (locus YLR320W, strain mms22, active compounds read low) was 0.919 and the normalized growth (locus YLR342W, strain FKS1, active compounds read low) was 1.03. For the same compound, the normalized growth (locus YLR357W, strain rsc2, active compounds read low) was 1.1, the normalized growth (locus YLR370C, strain arc18, active compounds read low) was 1.01 and the normalized growth (locus YLR384C, strain iki3, active compounds read low) was 1.04. The normalized growth (locus YML120C, strain ndi1, active compounds read low) was 1.01, the normalized growth (locus YMR058W, strain fet3, active compounds read low) was 1 and the normalized growth (locus YMR125W, strain sto1, active compounds read low) was 1.03. The normalized growth (locus YMR129W, active compounds read low) was 1.03, the normalized growth (locus YMR205C, strain PFK2, active compounds read low) was 1.02 and the normalized growth (locus YMR231W, strain pep5, active compounds read low) was 1.02. For the same compound, the normalized growth (locus YNL071W, strain lat1, active compounds read low) was 0.989, the normalized growth (locus YNL183C, strain NPR1, active compounds read low) was 0.971 and the normalized growth (locus YNL209W, strain ssb2, active compounds read low) was 1.03. For the same compound, the normalized growth (locus YNL248C, strain rpa49, active compounds read low) was 0.963, the normalized growth (locus YNL322C, strain KRE1 (second series), active compounds read low) was 1.06 and the normalized growth (locus YNR049C, strain mso1, active compounds read low) was 1.05. It also gave a normalized growth (locus YOR001W, strain rrp6, active compounds read low) of 0.997, a normalized growth (locus YOR070C, strain gyp1, active compounds read low) of 0.962 and a normalized growth (locus YOR080W, strain dia2, active compounds read low) of 1.03. It also gave a normalized growth (locus YOR083W, strain WHI5, active compounds read low) of 0.983, a normalized growth (locus YOR106W, strain vam3, active compounds read low) of 1.01 and a normalized growth (locus YOR231W, strain MKK1, active compounds read low) of 1.06. It also gave a normalized growth (locus YOR265W, strain rbl2, active compounds read low) of 1.02, a normalized growth (locus YOR270C, strain vph1, active compounds read low) of 0.961 and a normalized growth (locus YOR290C, strain snf2, active compounds read low) of 0.995. For the same compound, the normalized growth (locus YPL051W, strain arl3, active compounds read low) was 0.963, the normalized growth (locus YPL078C, strain atp4, active compounds read low) was 1 and the normalized growth (locus YPL106C, strain sse1, active compounds read low) was 1.26 [resistant] (active). It also gave a normalized growth (locus YPL240C, strain hsp82, active compounds read low) of 1.04 and a normalized growth (locus YPL256C, strain CLN2, active compounds read low) of 1.06.
